These results are taken from PubChem BioAssay (NCATS).

A short description of test [1]: qHTS profiling for inhibitors of Plasmodium falciparum proliferation (AID 504749).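 Further: 0% = DMSO vehicle and full inhibition = artemisinin control; nearly all actives have a fitted effect of over 60% in size.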 The note with it: P. falciparum in erythrocytes, SYBR Green DNA, 72 h, at 28.7 µM (top of the series). The gist of the method:
(§1)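 Fluorescence of SYBR Green-bound parasite DNA, read at 485/535 nm, served as the growth measure. Infected erythrocytes were cultured with compound 72 h; artemisinin (0.29 uM) and DMSO wells defined the normalization range.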

Test [2] relates to 3D7. The test is described as above. To be noted: P. falciparum in erythrocytes, SYBR Green DNA, 72 h; series mostly up to 28.7 µM. The gist of the method:
as §1

For test [3], the system named is 7G8. The description is as above. To be noted: P. falciparum in erythrocytes, SYBR Green DNA, 72 h; series mostly up to 28.7 µM. The essentials:
as §1

The test system of test [4] is AA1029. The description is as above. To be noted: P. falciparum in erythrocytes, SYBR Green DNA, 72 h; series mostly up to 28.7 µM. The gist of the method: as §1
The subject of test [5] is AS120. The test is described as above. The note with it: P. falciparum in erythrocytes, SYBR Green DNA, 72 h; series mostly up to 28.7 µM. The essentials:
as §1

Test [6] has as its system ATS189. Described as above. To be noted: P. falciparum in erythrocytes, SYBR Green DNA, 72 h; series mostly up to 28.7 µM. The essentials: as §1
The test system of test [7] is ATS95. Described as above. The note with it: P. falciparum in erythrocytes, SYBR Green DNA, 72 h; series mostly up to 28.7 µM. The essentials: as §1
Test [8] relates to C2A. The description is as above. The note with it: P. falciparum in erythrocytes, SYBR Green DNA, 72 h; series mostly up to 28.7 µM. The gist of the method: as §1
Test [9] deals with CP185. The description is as above. The note with it: P. falciparum in erythrocytes, SYBR Green DNA, 72 h; series mostly up to 28.7 µM. The essentials:
as §1

Test [10] has as its system CP191. The description is as above. To be noted: P. falciparum in erythrocytes, SYBR Green DNA, 72 h; series mostly up to 28.7 µM. The essentials:
as §1

Test [11] relates to CP192. The test is described as above. The note with it: P. falciparum in erythrocytes, SYBR Green DNA, 72 h; series mostly up to 28.7 µM. The gist of the method: as §1
The test system of test [12] is CP194. The description is as above. To be noted: P. falciparum in erythrocytes, SYBR Green DNA, 72 h; series mostly up to 28.7 µM. The gist of the method: as §1
The test system of test [13] is CP201. Described as above. To be noted: P. falciparum in erythrocytes, SYBR Green DNA, 72 h; series mostly up to 28.7 µM. The gist of the method:
as §1

Test [14] in a line: qHTS Counterscreen for compound interference against the NCATS DSHEA and TCM libraries (AID 1919978).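 Further: compounds preincubated with 1 µM D-luciferin or buffer before detection reagent; % of control where 0% means no effect.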 To be noted: firefly luciferase detection reagent interference, luminescence. The gist of the method: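 Firefly luciferase detection reagent was added after compounds (19.5 nM–39.8 uM final) had been incubated 15 min at room temperature with 1 uM D-luciferin or with 100 mM phosphate buffer alone. Luminescence was read after 30 min at room temperature.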
(qHTS replaces the single test concentration by a dilution series.)

The nature of test [15]: Dual reporter qHTS for agonist of Pregnane X Receptor (hPXR) against the NCATS DSHEA and TCM libraries: Fluorescence readout (AID 1920058). Further: 0% is about no effect. To be noted: PXR dual reporter cells; series mostly up to 40 µM. The essentials:
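Fluorescence read-out for cell viability: CellTiter-Fluor, 1 h at 37 °C, Ex/Em 405/540 nm. This followed ~24 h treatment of hPXR-Luc HepG2 cells with substances in agonist mode.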

In test [16] the target is Nuclear receptor subfamily 1 group I member 2 (Homo sapiens) (UniProt O75469). Put plainly: Dual reporter qHTS for agonist of Pregnane X Receptor (hPXR) against the NCATS DSHEA and TCM libraries: Luminescence readout (AID 1920059). Further: 0% is about no effect. The note with it: hPXR dual reporter cells, luciferase luminescence agonist; series mostly up to 40 µM. The essentials: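 hPXR-LucHepG2 cells in phenol red-free DMEM with 5% charcoal-stripped FBS, 2000 cells/well, attached 5 h, then exposed 24 h at 37C to compounds; rifampicin as positive agonist control (2.8 nM–92 uM). Luciferase luminescence read.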

Test [17] has the same target. Briefly: Dual reporter qHTS for antagonist of Pregnane X Receptor (hPXR) against the NCATS DSHEA and TCM libraries: Luminescence Readout (AID 1920060). Further: 0% is about no effect. The note with it: hPXR dual reporter cells, luciferase luminescence, antagonist mode; series mostly up to 40 µM. The gist of the method:
(§2)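 Rifampicin-stimulated (2 uM final) hPXR-luciferase HepG2 cells were treated for 24 h with DSNP/TCM substances. Viability came from CellTiter-Fluor fluorescence, reporter activity from ONE-Glo luminescence.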

Test [18] is described as follows: Dual reporter qHTS for antagonist of Pregnane X Receptor (hPXR) against the NCATS DSHEA and TCM libraries: Fluorescence Readout (AID 1920061). Further: 0% is about no effect. To be noted: PXR dual reporter cells, antagonist mode; series mostly up to 40 µM. The essentials: as §2
Test [19] can be described thus: qHTS drug screen for cell cycle checkpoint inhibitors in PARPi-resistant BRCA-mutant ovarian cancer cell lines. (AID 1963452; calls by dose curve). To be noted: PEO1/OlaR viability, CellTiter-Glo luminescence, 96 h, stronger effect = lower value. The essentials:
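PEO1, PEO4 and PEO1/OlaR ovarian cancer cells, 600 per well, exposed 96 h at 37C to a dilution series. Viability read by CellTiter-Glo luminescence, normalized to DMSO and empty wells; activity summarized as Z-AUC.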

[20] abbreviates: measured here: PEO1 parental Z-AUC.

The structures appear in SMILES notation. Records with an inconclusive call do not appear. Activity calls are given as the source filed them. Unless noted, the call rests on the fitted dose curve; in most records, active means well fitted curve in the direction sought with a large enough effect; inconclusive means small, poorly fitted or top-dose-only effect, or another doubt; inactive means no such curve, though single readings can be large; an effect the other way counts as inactive or inconclusive.

Sequence of Nuclear receptor subfamily 1 group I member 2 (Homo sapiens) (O75469 whole entry, looked up): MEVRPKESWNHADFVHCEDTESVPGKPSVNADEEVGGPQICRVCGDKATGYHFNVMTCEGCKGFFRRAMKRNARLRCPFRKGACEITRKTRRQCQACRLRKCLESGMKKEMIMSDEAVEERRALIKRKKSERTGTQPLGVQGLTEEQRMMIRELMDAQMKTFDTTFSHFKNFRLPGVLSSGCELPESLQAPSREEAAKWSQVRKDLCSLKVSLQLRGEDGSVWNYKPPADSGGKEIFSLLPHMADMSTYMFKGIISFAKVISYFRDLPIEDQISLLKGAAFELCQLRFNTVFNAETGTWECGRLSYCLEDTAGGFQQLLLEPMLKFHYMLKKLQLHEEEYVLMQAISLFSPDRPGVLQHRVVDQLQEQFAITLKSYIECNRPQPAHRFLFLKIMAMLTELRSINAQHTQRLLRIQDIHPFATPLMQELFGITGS

Consider `O=C(O)Cn1c(C(=O)Nc2nc(-c3ccccc3Cl)cs2)cc2ccccc21`, for which the activity, negative = inhibition in [1] (parasite line A) was 10.1% (inactive); in [1] (parasite line B) it was 5.81% (inactive). The Potency entry in [2], in [3], in [4], in test [5], in test [6] and in test [7] was “inactive” each time. Moreover, the Potency result in test [8] and in [9] was “inactive” in each case. Further, the compound was called inactive in test [10], in test [11], in test [12] and in test [13].
As for `c1ccc2[nH]ccc2c1`, the values for the activity, negative = inhibition in test [1] (parasite line A) and in test [1] (parasite line B) were 15.1% (inactive) and 19.4% (inactive), respectively. Besides, the Potency result in test [2], in test [3], in test [4], in test [5], in test [6] and in test [7] was “inactive” in each case. Also, the Potency entry in test [8] and in test [9] was “inactive” each time. Moreover, the compound was classed as inactive in test [10], in test [11], in test [12] and in test [13].
On to `Cc1ccc(C(C)C)c(O)c1`, for which the max response in [14] was 0.241% (inactive). Further, the call in [15], in test [16], in test [17], in test [18], in [10] and in [11] was inactive. For the same compound, the call in test [12] and in [13] was inactive. For the same compound, the activity, negative = inhibition in test [1] (parasite line A) was 4.16% (inactive); in test [1] (parasite line B), -10.5% (inactive). Further, the Potency entry in test [2], in [3], in test [4], in [5], in test [6] and in test [7] was “inactive” throughout. Moreover, the Potency entry in [8] and in [9] was “inactive” in each case.
As for `Cc1ccc(S(=O)(=O)NC(=O)NC2CCCCCCC2)cc1`, the figures for the activity, negative = inhibition in test [1] (parasite line A) and in test [1] (parasite line B) were 11.2% (inactive) and 10.7% (inactive), respectively. Moreover, the Potency result in test [2], in [3], in test [4], in [5], in [6] and in test [7] was “inactive” throughout. For the same compound, the Potency result in test [8] and in test [9] was “inactive” in each case. Further, the compound was classed as inactive in [10], in test [11], in test [12] and in test [13].
In the case of `O=C(/C=C/c1ccc(O)c(O)c1)O[C@@H]1C[C@@](OC(=O)/C=C/c2ccc(O)c(O)c2)(C(=O)O)C[C@@H](O)[C@@H]1O`, the max response in test [14] is 5.25% (inactive). Moreover, the outcome in [15], in test [16], in test [17] and in test [18] was inactive.
Regarding `C/C=C/C(=O)N(CC)c1ccccc1C`, the Z-AUC in test [19] is 0.904 (inactive); in test [19] (setting [20]), 0.852; in [19] (measured here: PEO4 Z-AUC) it was 0.821.
On to `O=c1[nH]c2cc(C(F)(F)F)c(N3CCOCC3)cc2n(CP(=O)(O)O)c1=O`, for which the activity, negative = inhibition is 11.3% (inactive) in test [1] (parasite line A) and -0.254% (inactive) in test [1] (parasite line B). The Potency entry in [2], in [3], in test [4], in test [5], in test [6] and in [7] was “inactive” each time. Also, the Potency entry in [8] and in test [9] was “inactive” in each case. Besides, the result in [10], in test [11], in [12] and in [13] was inactive.
For `O=c1[nH]c(=O)n([C@H]2C[C@H](O)[C@@H](CO)O2)cc1I`, the Z-AUC was 1.59 (inactive) in [19], 0.705 in test [19] (setting [20]) and 0.916 in [19] (measured here: PEO4 Z-AUC).
With `OC[C@@H](O)[C@@H](O)[C@H](O)[C@H](O)CO`, the Z-AUC in test [19] is -0.605 (inactive); in test [19] (setting [20]), -0.476; in test [19] (measured here: PEO4 Z-AUC) it was -0.786. Besides, the activity, negative = inhibition in test [1] (parasite line A) is 7.85% (inactive); in [1] (parasite line B), 7.16% (inactive). For the same compound, the Potency entry in [2], in test [3], in [4], in test [5], in test [6] and in test [7] was “inactive” throughout. Further, the Potency result in test [8] and in [9] was “inactive” each time. Besides, the outcome in [10], in test [11], in test [12] and in test [13] was inactive.
As for `NCC1CCC(C(=O)Oc2ccc(CCC(=O)O)cc2)CC1` (configuration not stated), the activity, negative = inhibition was -0.969% (inactive) in test [1] (parasite line A) and 4.31% (inactive) in test [1] (parasite line B). Moreover, the Potency result in test [2], in test [3], in test [4], in [5], in test [6] and in [7] was “inactive” each time. The Potency result in test [8] and in test [9] was “inactive” in each case. Further, the outcome in test [10], in test [11], in test [12] and in [13] was inactive.
